Laboratory results from PubChem BioAssay.
Activity calls are given as the source filed them. Unless noted, how the calls were made is not given here.

Experiments:
[1] = A549 cell viability effects, profiling panel, calcein-AM fluorescence, 48 h, basal (AID 1162); conditions: higher = more signal; further: test concentration not given here
[2] = adipocyte viability effects, profiling panel, cell-based, 3T3-L1 adipocytes, calcein-AM fluorescence, 48 h, basal (AID 1163); conditions: 3T3-L1 adipocytes viability, higher = more signal; further: test concentration not given here
[3] = HepG2 cell viability effects, profiling panel, calcein-AM fluorescence, 48 h, basal (AID 1164); conditions: higher = more signal; further: test concentration not given here
[4] = MM1S cell viability effects, profiling panel, calcein-AM fluorescence, 48 h, basal (AID 1165); conditions: higher = more signal;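 further: viability of MM1S multiple myeloma cells under basal unstimulated conditions; test concentration not given here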
[5] = basal RPMI8226 viability, no added stimulus, profiling panel, cell-based, calcein-AM fluorescence, 48 h, PK04 Diversity Set (AID 1166); conditions: RPMI8226 myeloma viability, higher = more signal;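 further: cells grown under basal conditions without added stimulus; test concentration not given here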
[6] = basal HepG2 mitochondrial membrane potential changes, profiling panel, cell-based, JC-1 fluorescence, 24 h, 100 nL compound (AID 1167); conditions: higher = more signal; further: test concentration not given here
[7] = basal 3T3-L1 adipocyte mitochondrial potential changes, profiling panel, cell-based, JC-1 fluorescence, 3T3-L1 adipocytes, 24 h, 100 nL compound (AID 1168); conditions: JC-1 mitochondrial fluorescence, higher = more signal, called active from +8 up or from −8 down; further: test concentration not given here
[8] = basal RPMI8226 mitochondrial membrane potential changes, profiling panel, cell-based, JC-1 fluorescence, 24 h, 100 nL compound (AID 1169); conditions: RPMI8226 myeloma, JC-1 mitochondrial potential fluorescence, higher = more signal; further: test concentration not given here
[9] = basal MM1S mitochondrial membrane potential changes, profiling panel, cell-based, JC-1 fluorescence, 24 h, 100 nL compound (AID 1170); conditions: higher = more signal; further: test concentration not given here
[10] = A549 lung cancer cell viability effects, profiling panel, resazurin fluorescence, 24 h, PK04 Diversity Set (AID 1171); conditions: higher = more signal, called active from +8 up or from −8 down; further: test concentration not given here
[11] = HepG2 liver cancer cell viability effects, profiling panel, resazurin fluorescence, 24 h, PK04 Diversity Set (AID 1172); conditions: higher = more signal; further: test concentration not given here
[12] = basal S. cerevisiae growth modulation, no modifier, primary screen, OD600, strain BY4716, 24 h, basal condition (AID 1173); conditions: OD600, 24 h, higher = more signal, called active from +8 up or from −8 down
[13] = MM1S myeloma cell viability, profiling panel, resazurin fluorescence, basal, 24 h, PK04 Diversity Set (AID 1174); conditions: higher = more signal, called active from +8 up or from −8 down;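 further: MM1S multiple myeloma cell line; test concentration not given here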
[14] = biological target: Dihydroorotate dehydrogenase (quinone), mitochondrial (Plasmodium falciparum (isolate 3D7)) (UniProt Q08210); assay: PfDHODH enzyme inhibitors, primary screen, biochemical, C-terminal His tag, absorbance 600 nm (AID 1175); conditions: DCIP absorbance 600 nm, higher = more signal, called active from +8 up or from −8 down;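 further: recombinant parasite enzyme with a five histidine tag at its C terminus; test concentration not given here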
[15] = P. aeruginosa biofilm formation inhibitors, primary screen, strain PAO1, LB-PBS medium, absorbance 600 nm (AID 1176); further: test concentration not given here; conditions: P. aeruginosa PAO1 growth/biofilm, A600, 12 h; higher = more signal
[16] = S. cerevisiae RM11-1a growth modifiers, primary screen, strain RM11-1a, OD600, basal, 24 h (AID 1177); conditions: OD600, 24 h, higher = more signal, called active from +8 up or from −8 down;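 further: cultures grown under basal conditions with no added stressor; test concentration not given here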
[17] = E. coli acrAB mutant growth effects, primary screen, E. coli filamentation inducers, strain DRC39, OD650, 24 h (AID 1178); conditions: higher = more signal, called active from +8 up or from −8 down;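 further: growth measured as culture turbidity by optical density at 650 nm; test concentration not given here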
[18] = E. coli acrAB mutant growth effects, primary screen, E. coli filamentation inducers, strain DRC39, OD650, 48 h (AID 1179);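 further: screen aims at cell division blockers that make cells filament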; conditions: E. coli DRC39 delta-acrAB growth, higher = more signal, called active from +8 up or from −8 down
[19] = RPMI8226 myeloma cell viability, profiling panel, resazurin fluorescence, basal, 24 h, PK04 Diversity Set (AID 1180); conditions: higher = more signal;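 further: RPMI8826 multiple myeloma cell line at 5000 cells per well; test concentration not given here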
[20] = biological target: E3 ubiquitin-protein ligase XIAP (Homo sapiens) (UniProt P98170); assay: XIAP binders, primary screen, biophysical, small-molecule microarray, fluorescence 635 nm (AID 1181); conditions: small-molecule microarray binding, higher = more signal;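 further: score merges 667 nm emission and signal to noise over triplicate slides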
Sequence of E3 ubiquitin-protein ligase XIAP (Homo sapiens) (P98170 whole entry, looked up): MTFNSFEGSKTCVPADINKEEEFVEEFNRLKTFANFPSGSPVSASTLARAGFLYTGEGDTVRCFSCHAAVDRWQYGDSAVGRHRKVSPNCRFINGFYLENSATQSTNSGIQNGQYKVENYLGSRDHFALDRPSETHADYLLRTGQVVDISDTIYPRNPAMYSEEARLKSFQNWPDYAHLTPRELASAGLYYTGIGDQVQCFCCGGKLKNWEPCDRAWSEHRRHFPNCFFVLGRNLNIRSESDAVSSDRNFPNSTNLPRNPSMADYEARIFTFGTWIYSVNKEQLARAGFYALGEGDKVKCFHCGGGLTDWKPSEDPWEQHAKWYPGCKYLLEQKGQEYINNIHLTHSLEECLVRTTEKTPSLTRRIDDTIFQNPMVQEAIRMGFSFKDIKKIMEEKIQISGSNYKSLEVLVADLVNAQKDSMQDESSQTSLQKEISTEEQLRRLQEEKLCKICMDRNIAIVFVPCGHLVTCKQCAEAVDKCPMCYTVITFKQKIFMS

Sequence of Dihydroorotate dehydrogenase (quinone), mitochondrial (Plasmodium falciparum (isolate 3D7)) (Q08210 whole entry, looked up): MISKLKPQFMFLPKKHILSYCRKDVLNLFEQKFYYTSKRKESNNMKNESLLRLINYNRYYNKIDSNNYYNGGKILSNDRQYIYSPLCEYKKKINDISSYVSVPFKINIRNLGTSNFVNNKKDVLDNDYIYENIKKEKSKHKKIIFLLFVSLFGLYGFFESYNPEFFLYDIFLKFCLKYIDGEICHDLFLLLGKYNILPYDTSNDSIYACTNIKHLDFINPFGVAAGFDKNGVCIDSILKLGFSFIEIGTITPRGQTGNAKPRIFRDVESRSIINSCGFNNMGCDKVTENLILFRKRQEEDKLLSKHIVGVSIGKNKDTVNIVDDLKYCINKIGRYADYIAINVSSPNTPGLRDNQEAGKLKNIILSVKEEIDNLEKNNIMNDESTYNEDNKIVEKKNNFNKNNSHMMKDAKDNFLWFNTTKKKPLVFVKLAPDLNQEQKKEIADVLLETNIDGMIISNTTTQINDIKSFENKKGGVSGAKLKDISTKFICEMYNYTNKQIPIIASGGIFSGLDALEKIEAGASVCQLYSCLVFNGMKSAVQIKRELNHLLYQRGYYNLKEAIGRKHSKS

Row | Compound | z-score [1] | z-score [2] | z-score [3] | z-score [4] | z-score [5] | z-score [6] | z-score [7] | z-score [8] | z-score [9] | z-score [10] | z-score [11] | z-score [12] | z-score [13] | composite z-score [14] | z-score [15] | z-score [16] | z-score [17] | z-score [18] | z-score [19] | composite z-score [20]
1 | COc1ccc(C#Cc2ccc3c(c2)[C@]2(C(=O)N3)[C@H](c3ccc(O)cc3)N3[C@H](c4ccccc4)[C@H](c4ccccc4)OC(=O)[C@H]3[C@@H]2C(=O)O)cc1 | -0.884 | 0.943 | 0.127 | -2.24 | -2.2 | -3.68 | -0.742 (inactive) | -0.28 | -0.361 | 0.344 (inactive) | 0.275 | -1.16 (inactive) | 0.504 (inactive) | -2.78 (inactive) | 1.15 (inactive) | 0.0708 (inactive) | 0.355 (inactive) | -0.341 (inactive) | 0.801 | 0.126
2 | CC(C)Cc1ccc(CN2CC[C@@H](NC(=O)Nc3ccccc3)C2)cc1 | -4.11 | -1.07 | -4.91 | -3.11 | -4.03 | -2.75 | 0.465 (inactive) | -1.11 | -3.26 | -2.79 (inactive) | -5.14 | -17.3 (active) | -9.38 (active) | 0.545 (inactive) | 0.294 (inactive) | -4.95 (inactive) | 0.451 (inactive) | -0.748 (inactive) | -4.87 | -0.209
3 | [N-]=[N+]=Nc1ccccc1C[C@]1(C(=O)N2CCOCC2)N=C(c2ccc(OCCCO)cc2)O[C@H]1c1ccccc1 | 0.375 | 0.854 | 1.58 | -0.35 | -0.911 | 1.99 | 1.18 (inactive) | -1.18 | -0.438 | 0.0917 (inactive) | 1.32 | -0.576 (inactive) | -1.25 (inactive) | 0.404 (inactive) | -0.608 (inactive) | 1.05 (inactive) | 1.11 (inactive) | 0.356 (inactive) | 0.101 | 0.0761
4 | COc1ccccc1CN1C(=O)c2ccccc2[C@](Cc2ccccc2I)(C(=O)NCC(F)(F)F)[C@@H]1c1ccc(CO)cc1 | -0.698 | 0.95 | -0.568 | -2.39 | -4.25 | 0.349 | -1.39 (inactive) | -0.68 | -0.176 | 0.12 (inactive) | -0.569 | -1.28 (inactive) | -0.142 (inactive) | -0.673 (inactive) | 0.457 (inactive) | 0.648 (inactive) | -0.496 (inactive) | -0.613 (inactive) | 0.17 | 0.0264
5 | COc1ccc(NC(=O)O[C@H]2[C@H](OC(=O)Nc3ccccc3)[C@H](OC(=O)Nc3ccccc3)[C@@H](OC)O[C@@H]2CO)cc1 | -0.985 | 0.998 | -1.29 | -2.7 | -2.72 | -0.186 | -0.0233 (inactive) | -0.339 | -0.261 | -1.44 (inactive) | -1.05 | 0.593 (inactive) | -1.49 (inactive) | 1.59 (inactive) | 0.509 (inactive) | 0.767 (inactive) | 0.124 (inactive) | 0.0606 (inactive) | -0.936 | -0.0599
6 | COC(=O)[C@@]1(Cc2ccc(F)cc2)[C@H]2c3cc(C(=O)N4CCCC4)n(CCN4CNCC4=O)c3C[C@H]2CN1C(=O)c1ccccc1 | -0.0823 | 1.32 | -0.403 | -0.0244 | -1.67 | 2.44 | -0.933 (inactive) | -0.452 | -1.23 | 0.415 (inactive) | 0.424 | 1.39 (inactive) | -0.758 (inactive) | -0.421 (inactive) | 0.976 (inactive) | 0.76 (inactive) | 0.264 (inactive) | -1.03 (inactive) | -0.628 | 0.253
7 | COc1cc(CO)cc(I)c1O[C@H]1C=C(C(=O)NCCO)C[C@@H](NCc2ccc(F)cc2)[C@@H]1O | 0.56 | 0.385 | 2.22 | -2.35 | -0.456 | 0.871 | -0.389 (inactive) | -0.251 | -2.07 | -0.183 (inactive) | -0.205 | -3.76 (inactive) | -1.29 (inactive) | 0.969 (inactive) | 0.507 (inactive) | 0.0419 (inactive) | 0.988 (inactive) | 0.878 (inactive) | -0.512 | -0.101
8 | CC(C)C(CO)N1C(=O)[C@@H]2C3C(=O)OCCC/C=C\[C@H]3OC23C=CCN(C(C)(C)C)C(=O)[C@@H]13 (stereo not given in full) | -0.444 | -0.496 | -0.972 | 0.724 | 0.851 | -0.3 | 0.306 (inactive) | 0.0508 | -0.351 | -0.265 (inactive) | -0.263 | 0.463 (inactive) | -0.428 (inactive) | -1.85 (inactive) | -0.0711 (inactive) | -0.348 (inactive) | 0.235 (inactive) | 0.129 (inactive) | -0.489 | -0.204
9 | OCCCC1=CC(c2ccc(CN3CCCC3)cc2)N(Cc2sc3ccccc3c2Cl)CC1 (stereo not given) | 0.48 | -0.301 | 0.212 | -3.45 | -3.64 | 3.4 | 0.0544 (inactive) | -0.252 | -0.356 | 0.341 (inactive) | -0.516 | -7.47 (inactive) | -0.846 (inactive) | 0.721 (inactive) | 0.367 (inactive) | 0.922 (inactive) | -0.365 (inactive) | -1.05 (inactive) | 0.234 | 0.0623
